TDP1 block = TDP1 (human) enzyme inhibition. Potency, µM (highest dose often 130 µM), usual class: inhibitors. AID 485290. recombinant TDP1, AlphaScreen DNA substrate cleavage. Q9NUW8. hit rate 0.28% among 350,000; note: nearly all actives have a fitted effect of over 40% in size
Target sequence (Q9NUW8 whole entry, looked up): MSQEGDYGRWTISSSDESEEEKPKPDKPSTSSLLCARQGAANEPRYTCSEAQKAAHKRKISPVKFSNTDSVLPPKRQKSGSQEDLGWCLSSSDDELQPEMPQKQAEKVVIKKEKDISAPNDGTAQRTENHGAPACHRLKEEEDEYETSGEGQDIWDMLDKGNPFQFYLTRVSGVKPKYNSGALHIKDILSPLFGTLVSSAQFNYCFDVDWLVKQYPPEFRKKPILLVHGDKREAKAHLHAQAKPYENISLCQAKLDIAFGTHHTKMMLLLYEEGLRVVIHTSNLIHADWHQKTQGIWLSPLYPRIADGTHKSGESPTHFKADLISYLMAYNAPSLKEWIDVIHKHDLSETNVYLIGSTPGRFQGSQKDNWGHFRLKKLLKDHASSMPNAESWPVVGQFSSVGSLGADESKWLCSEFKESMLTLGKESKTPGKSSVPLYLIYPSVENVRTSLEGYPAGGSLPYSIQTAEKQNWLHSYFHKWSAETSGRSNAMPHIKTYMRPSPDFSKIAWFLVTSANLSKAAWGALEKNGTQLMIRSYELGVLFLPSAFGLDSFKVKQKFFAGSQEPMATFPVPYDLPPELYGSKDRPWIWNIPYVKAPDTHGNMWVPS
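Recombinant E. coli-expressed Tdp1 (1 nM) preincubated with compound 15 min at RT, then 5'-biotin/3'-phosphotyrosine-FITC DNA substrate (15 nM) added for 5 min. AlphaScreen beads (10 ug/ml) added, 10 min RT; tyrosine-FITC cleavage read as signal loss.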
IL1B secr inh = inflammasome signaling inhibition, IL-1 beta readout; THP-1 LPS/ATP IL-1B secretion, AlphaLISA, 16 h; active compounds read low; activity change, % at 57.5 µM; hit rate 4.7% among 360,000; AID 743279; in the data active = activity change below about -50%; inconclusive = mostly about -30% to -49%
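Secreted IL-1B measured by AlphaLISA bead assay after 16 h compound exposure of THP-1 cells; compounds (final up to 57.5 uM) added 1 h before LPS (250 ng/mL) and ATP (1.25 mM) stimulation; lower signal means less secretion.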
Giardia killer = Giardia lamblia killing; activity change, % at 7.66 µM, hits read low; hit rate 0.15% among 340,000; Giardia lamblia trophozoite viability; AID 540267; in the data active = activity change below about -80%; inconclusive = between about -30% and that limit;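 note: parasites exposed to compound for two days anaerobically before the ATP read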
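Trophozoite viability was measured as ATP-dependent luminescence, read 15-30 min after reagent addition. Before that, parasites at 100 cells/well were exposed to compounds for 48 h, anaerobically, at 37 deg C.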
ELG1 DNA repair = inhibitors of ELG1-dependent DNA repair in HEK293T cells; HEK293T ELG1-luciferase reporter, luminescence, 16 h; DNA damage induced by 5-fluorouridine; Potency, µM (doses to about 46.1 µM), most hits filed as inhibitors; hit rate 2.3% among 330,000; note: nearly all actives have a fitted effect of over 55% in size
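Overnight (16 hr) co-exposure of 2,000 cells/well to 5-fluorouridine and compound at 37 °C preceded detection. Luciferase was quantified via ONE-Glo luminescence; loss of signal denotes inhibition.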
DT40 TDP1 no CPT = qHTS for Inhibitors of human tyrosyl-DNA phosphodiesterase 1 (TDP1): qHTS in cells in absence of CPT. AID 686978, 2013. DT40 Tdp1-/- hTDP1 cells, no CPT, ATP luminescence, 48 h. Potency, µM (highest dose often 46.2 µM), usual class: inhibitors. hit rate 15% among 420,000; note: nearly all actives have a fitted effect of over 55% in size
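DT40 Tdp1-/-;hTDP1 cells, no CPT (DMSO vehicle only), 400 cells/well; compounds pin-transferred; ≥48 hr, 37 °C; CellTiter-Glo 30 min RT dark, luminescence read.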
DT40 TDP1 CPT = DT40-hTDP1 cell growth loss with CPT; hit rate 12% among 420,000; Potency, µM (series often up to 46.2 µM), actives largely listed as inhibitors; AID 686979; chicken DT40 Tdp1-/-;hTDP1 cells + 20 nM CPT, ATP luminescence, 48 h; note: nearly all actives have a fitted effect of over 55% in size
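Chicken DT40 Tdp1-/- cells complemented with human TDP1, 400 cells/well, exposed to compounds plus 20 nM camptothecin for at least 48 h at 37 C; viability read as ATP content by CellTiter-Glo luminescence.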
Hits are given with their value; – = inactive; ? = inconclusive; · = no result shown; [ ] = remark or other dose. Sampled rows, rich in hits. Any-hit rate of the full collection: about 19%. Unless noted, calls come from the whole dose curve; as a rule, active = well fitted curve in the direction sought with a large enough effect; inconclusive = small, poorly fitted or top-dose-only effect, or another doubt; inactive = no such curve, though single readings can be large; an effect the other way counts as inactive or inconclusive.

SMILES | TDP1 block | IL1B secr inh | Giardia killer | ELG1 DNA repair | DT40 TDP1 no CPT | DT40 TDP1 CPT
COc1cccc(CNC(=O)COc2cccc3c2OC(C)(C)C3)c1 | – | ? | – | – | – | –
CN1C(=O)C2(SCC(=O)N2c2ccc(Cl)cc2)c2ccccc21 (centres undefined) | – | · | · | · | ? | –
COc1ccc2[nH]c3c(c2c1)CCN1C(=O)C(CC(=O)NCCN2CCOCC2)C[C@H](C(=O)N2CCCCC2)[C@@]31CCc1ccccc1 (some centres undefined) | – | – | – | – | ? | ?
CCC(=O)c1ccc2ncccc2c1 | – | – | – | – | – | –
CCCc1nc2ccccc2n1CC(O)COc1ccc(C(=O)OC)cc1 (centres undefined) | – | · | · | · | 20.6µM | 11.6µM
Cc1ccc(Cn2c(C3CCCN3c3nc(-c4ccc(F)cc4)cs3)nc3cc(Cl)c(Cl)cc32)cc1 (centres undefined) | · | – | – | · | – | –
CCOC(=O)c1c(NC(=O)c2cc(C)oc2C)sc(C(=O)Nc2ccc(Cl)cc2)c1C | – | – | – | ? | 5.62µM | 8.91µM
COC(=O)c1ccc(NC(=O)c2c(-c3ccccc3)c(-c3ccccc3)nn(C)c2=O)cc1 | – | · | · | · | – | –
O=C(Nc1cccc(Cl)c1)c1ccc2sc([C@H]3C[C@H](O)[C@@H](CO)O3)nc2c1 | · | – | · | · | 23µM | 26µM
CCCN1CCc2nc(N3CCN(c4ncccn4)CC3)ncc2C1 | – | · | · | · | ? | ?
CCOCCCNC(=S)N1CCCN(c2nc3cc(C)ccc3cc2C#N)CC1 | – | – | – | ? | – | –
CCC(Sc1nnc(-c2ccc(OC)c(OC)c2)c(-c2ccc(OC)c(OC)c2)n1)C(=O)NC1CCCC1 (centres undefined) | – | · | · | · | ? | 16µM
COc1ccccc1-c1cc(C(=O)N2CCN(S(=O)(=O)c3ccc(C)cc3)CC2)[nH]n1 | · | – | – | ? | ? | 23µM
Fc1ccc(NC(=S)N2CCN(c3cccc(C(F)(F)F)c3)CC2)cc1 | – | – | – | – | 13µM | 20.6µM
CC1(C)NC(=O)N(CC(=O)OCC(=O)Nc2cc(S(=O)(=O)N3CCCCC3)ccc2Cl)C1=O | – | – | – | – | ? | –
CNc1nc(-c2ccccc2Cl)nc2ccccc12 | · | · | · | · | – | –
CCOC(=O)c1cc2c(=O)n3ccccc3nc2n(CCCOC)c1=NC(=O)c1ccncc1 | – | – | – | ? | – | –
CCOc1ccc(-c2c(=O)n(OCc3ccc([N+](=O)[O-])cc3)c3ccccc3[n+]2[O-])c(OCC)c1 | · | – | – | · | ? | ?
COc1ccc(C(=O)Cn2nc(CNc3ccc(Br)cc3)[n+]3c2CCCCC3)cc1 | – | -80.3 | – | – | 2.59µM | 3.66µM
CN(C)CC(=O)N1c2ccccc2CCc2ccc(NC(=O)c3ccc(N)cc3)cc21 | – | – | – | ? | – | –
COc1ccccc1N1CCN(C2CCCN(C(=O)c3csc(C)n3)C2)CC1 (centres undefined) | – | – | – | – | ? | –
COc1cc(Cl)ccc1OC1(C)CCN(Cc2cccc(OC)c2OC)C1 (centres undefined) | · | – | · | · | 16µM | 13µM
COc1ccc(-c2cc(NC=O)c3ncc(-c4cccc(C(F)(F)F)c4)n3c2)cc1OC | · | -63 | · | · | 21µM | 23µM
CCOc1ccc(C2OCCC(C)O2)cc1OC (centres undefined) | · | – | – | · | – | –
CCC(=O)Oc1ccc(C(=O)Nc2ccc3c(c2)OCO3)cc1 | – | -58 | ? | ? | 21µM | ?
SMILES | TDP1 block | IL1B secr inh | Giardia killer | ELG1 DNA repair | DT40 TDP1 no CPT | DT40 TDP1 CPT
COc1ccc(OC(C)c2nc3ccccc3[nH]2)cc1 (centres undefined) | – | · | · | · | ? | –
CC1=C(C(=O)Nc2ccc(C)cc2C)C(c2ccccc2F)n2nc(SCC(=O)c3ccc(C)cc3)nc2N1 (centres undefined) | – | · | · | · | 15µM | 18µM
COc1ccc(S(=O)(=O)N2CCN(C(=O)CN3C(=O)NC(C)(c4ccc5ccccc5c4)C3=O)CC2)cc1 (centres undefined) | · | – | – | ? | 23µM | ?
COc1ccc2sc(-c3ccc(SC)cc3)c(C#CCO)c2c1 | – | – | – | ? | ? | 18µM
Fc1ccc(Nc2nc(Oc3ccccc3F)nc(N3CCCC3)n2)cc1 | – | -52.6 | – | ? | ? | –
O=C(Nc1cccc(S(=O)(=O)NC2=NCCCCC2)c1)c1cccnc1Cl | – | – | – | – | – | –
COC(=O)Cc1[nH]n(-c2nc3ccccc3s2)c(=O)c1C(C)=O | · | – | – | ? | 10µM | –
O=C(CSc1nnc(CNC(=O)c2ccccc2)o1)NCc1ccco1 | – | – | – | – | – | –
CCC(C)Sc1ccc(-c2nc3ccc(C)cn3c2NCc2ccccc2)cc1 (centres undefined) | – | ? | – | ? | 16µM | 23µM
COc1cccc(-c2nn(C)c3sc(C(=O)NCCc4ccc(Cl)cc4)cc23)c1 | – | · | · | · | ? | ?
CCOc1ccccc1NC(=O)CCc1c(C)nc2cc(-c3ccccc3)nn2c1C | – | · | · | · | 12µM | 18µM
O=C1CS(=O)(=O)N(Cc2ccccc2F)c2ccc(Br)cc21 | · | – | – | – | – | –
COc1cccc(CNC(=O)CCn2c(=O)c3cccn3c3cccnc32)c1OC | – | · | · | · | – | –
Cc1ncc([N+](=O)[O-])n1CC(=O)Nc1ccc(F)c(Cl)c1 | · | – | – | – | – | –
O=C(Nc1ccccc1)c1ccc(Br)c(S(=O)(=O)N2CCCCC2)c1 | – | · | · | · | 21µM | 18µM
O=C(NCC(c1cccs1)N1CCOCC1)c1cccc(S(=O)(=O)Nc2ccc(F)cc2)c1 (centres undefined) | · | – | – | · | ? | ?
Cc1ccc(C)c(CSc2cn(CC(=O)N3CCCC3)c3ccccc23)c1 | – | · | · | · | ? | ?
CCOC(=O)Nc1nc(-c2ccc(Cl)cc2Cl)cs1 | – | – | – | ? | 10µM | ?
CN(C(=O)CSc1nnc(-c2ccccc2)c(-c2ccccc2)n1)C1CCS(=O)(=O)C1 (centres undefined) | – | – | – | – | 20.6µM | 16.4µM
Cc1nn2c(=O)cc(COC(=O)COc3ccc(F)cc3)nc2s1 | – | · | · | · | – | –
CCOC(=O)/C=C/C(=O)Nc1ccc(S(=O)(=O)Nc2nccs2)cc1 | · | – | – | – | – | –
C=CCn1cccc(C(=O)Nc2ccc(C)c(C)c2)c1=O | · | -78 | – | ? | – | –

Bioassay records (PubChem BioAssay)
